According to PubChem BioAssay (Tox21):
Inconclusive results are not listed. The source made the active and inactive calls. Calls come from the whole dose curve; as a rule, active = well fitted curve in the direction sought with a large enough effect in the repeat runs; inconclusive = weak or mixed curves; inactive = no such curve, though single readings can be large; an effect the other way counts as inactive or inconclusive.

Experiments:
[1] = A CellTox Green Cytotoxicity Assay to monitor cytotoxicity in HEK293 cells - 40 hour (AID 1224871); note: nearly all actives have a fitted effect of over 45% in size
Summary of the method: (§1)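 HEK293 cells, 600/well, were preincubated 5 hours and then exposed to compounds at 37 C for up to 40 hours. A cell-impermeant cyanine dye staining dead-cell DNA was read by fluorescence at 0, 8, 16, 24, 32 and 40 h time points.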

[2] = qHTS RealTime-Glo MT Cell Viability Assay in HEK293 cells - 16 hour (AID 1224872); note: nearly all actives have a fitted effect of over 50% in size; note: potency is the fitted concentration of half-maximal effect
Summary of the method: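 Quantitative high-throughput screen of the Tox21 10K library in HEK293: cells and RealTime-Glo reagents plated together, compound added at 5 h, luminescence monitored through 40 h at 37 C.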

[3] = qHTS RealTime-Glo MT Cell Viability Assay in HepG2 cells - 8 hour (AID 1224873); note: nearly all actives have a fitted effect of over 55% in size
Summary of the method: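 HepG2 cells mixed with RealTime-Glo MT reagents (NanoLuc plus cell-permeant prosubstrate) were seeded at 600 cells/well, incubated 5 h at 37 C/5% CO2, then pinned with compounds in DMSO; nonlytic luminescence tracked viability during 40 h treatment.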

[4] = qHTS RealTime-Glo MT Cell Viability Assay in HEK293 cells - 40 hour (AID 1224874); conditions: RealTime-Glo luminescence; max response: hits give low values; note: nearly all actives have a fitted effect of over 50% in size; note: potency is the fitted concentration of half-maximal effect
Summary of the method: (§2)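 600 cells/well were plated with the nonlytic NanoLuc/prosubstrate reagent, pre-incubated 5 h, then given 23 nL of compound in DMSO. Incubation at 37 C for 40 h, with luminescence from viable-cell-reduced substrate read repeatedly from 0 h.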

[5] = A CellTox Green Cytotoxicity Assay to monitor cytotoxicity in HEK293 cells - 24 hour (AID 1224875); note: nearly all actives have a fitted effect of over 45% in size; note: potency is the fitted concentration of half-maximal effect
Summary of the method: as §1

[6] = A CellTox Green Cytotoxicity Assay to monitor cytotoxicity in HepG2 cells - 16 hour (AID 1224876); note: nearly all actives have a fitted effect of over 45% in size
Summary of the method: (§3)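 HepG2 cells, 600/well, preincubated 5 h with CellTox Green dye, then exposed to Tox21 compounds in DMSO at 37 C for up to 40 h. Dead-cell DNA fluorescence read at the indicated time point.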

[7] = A CellTox Green Cytotoxicity Assay to monitor cytotoxicity in HepG2 cells - 24 hour (AID 1224878); note: nearly all actives have a fitted effect of over 45% in size; note: potency is the fitted concentration of half-maximal effect
Summary of the method: as §3

[8] = qHTS RealTime-Glo MT Cell Viability Assay in HEK293 cells - 0 hour (AID 1224880)
Summary of the method: as §2

[9] = qHTS RealTime-Glo MT Cell Viability Assay in HepG2 cells - 32 hour (AID 1224877); note: nearly all actives have a fitted effect of over 55% in size
Summary of the method: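 Compound treatment began 5 h after plating HepG2 cells (600/well) with NanoLuc luciferase and prosubstrate. Plates stayed at 37 C for 40 h; luminescence was captured at six time points, 0 h through 40 h.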

[10] = A CellTox Green Cytotoxicity Assay to monitor cytotoxicity in HepG2 cells - 40 hour (AID 1224879); note: nearly all actives have a fitted effect of over 40% in size
Summary of the method: as §3
% is set by controls: 0 for no effect and ±100 for the full control effect.

CC(=O)C(C)=O
inactive: Potency [1] | Potency [2] | Potency [3] | max response [4] 13.9% | Potency [5] | Potency [6] | Potency [7] | Potency [8]

CC(=O)OCC(=O)[C@@]1(OC(C)=O)[C@@H](C)C[C@H]2[C@@H]3C[C@H](F)C4=CC(=O)C=C[C@]4(C)[C@@]3(F)[C@@H](O)C[C@@]21C
inactive: Potency [1] | Potency [2] | Potency [3] | Potency [5] | Potency [6] | Potency [9] | Potency [7] | Potency [10]

Nc1ccc(NC(=O)c2ccc(N)cc2)cc1
inactive: Potency [1] | Potency [2] | Potency [3] | max response [4] -13% | Potency [5] | Potency [6] | Potency [7] | Potency [10] | Potency [8]

O=C(O)CO
inactive: Potency [1] | Potency [2] | Potency [3] | max response [4] 8.33% | Potency [5] | Potency [6] | Potency [9] | Potency [8]

N[C@@H](Cc1cc(I)c(O)c(I)c1)C(=O)O
inactive: Potency [1] | Potency [2] | Potency [3] | max response [4] 3.01% | Potency [5] | Potency [6] | Potency [7] | Potency [10] | Potency [8]

CC(C)(C)C1(CCc2ccc(Cl)cc2)CO1 (configuration not stated)
inactive: Potency [1] | Potency [2] | Potency [3] | max response [4] -16.7% | Potency [6] | Potency [9] | Potency [8]

Nc1c(Cl)cc(Cl)cc1[N+](=O)[O-]
inactive: Potency [1] | Potency [2] | Potency [3] | max response [4] 7.12% | Potency [5] | Potency [9] | Potency [8]

O=C(O)c1cccc(C[C@@H]2COc3ccc(OCc4nc5cc(F)ccc5s4)cc3[C@@H]2O)c1
inactive: Potency [1] | Potency [2] | Potency [3] | max response [4] 4.74% | Potency [5] | Potency [6] | Potency [7] | Potency [10] | Potency [8]

CC1CCCC(=O)C1=O (configuration not stated)
inactive: Potency [1] | Potency [2] | Potency [3] | max response [4] 4.99% | Potency [5] | Potency [6] | Potency [9] | Potency [8]

O=C(O)CCCc1c[nH]c2ccccc12
active: Potency [7] 17.4 µM
inactive: Potency [1] | Potency [2] | Potency [3] | max response [4] -0.277% | Potency [5] | Potency [6] | Potency [9] | Potency [8]

CCCCCCCCCCCCCC(=O)OCC(O)CO (configuration not stated)
inactive: Potency [1] | Potency [2] | Potency [3] | max response [4] -0.733% | Potency [6] | Potency [7] | Potency [10] | Potency [8]

Cc1ccc(N(CC2=NCCN2)c2cccc(O)c2)cc1
inactive: Potency [1] | Potency [2] | Potency [3] | max response [4] -23.3% | Potency [5] | Potency [6] | Potency [7] | Potency [10] | Potency [8]

CCOc1ncc(F)c(=O)[nH]1
inactive: Potency [1] | Potency [2] | Potency [3] | max response [4] -0.726% | Potency [5] | Potency [6] | Potency [7] | Potency [10] | Potency [8]

CC1CCc2nccnc21 (configuration not stated)
inactive: Potency [1] | Potency [2] | Potency [3] | max response [4] -2.75% | Potency [5] | Potency [9] | Potency [8]

CC(C)(O)c1coc(S(=O)(=O)NC(=O)Nc2c3c(cc4c2CCC4)CCC3)c1
inactive: Potency [1] | Potency [2] | Potency [3] | max response [4] 21.1% | Potency [5] | Potency [9] | Potency [8]

CC(C)(C)NCC(O)COc1cccc2c1C[C@H](O)[C@H](O)C2 (some centres not stated)
inactive: Potency [1] | Potency [2] | Potency [3] | max response [4] 4.53% | Potency [5] | Potency [6] | Potency [7] | Potency [10] | Potency [8]

CCCCCCCCCCCCCOS(=O)(=O)O
active: Potency [5] 24.5 µM
inactive: Potency [1] | Potency [2] | Potency [3] | max response [4] -4.56% | Potency [9] | Potency [8]

CC(C(=O)O)c1ccc(C(=O)c2cccs2)cc1 (configuration not stated)
inactive: Potency [1] | Potency [2] | Potency [3] | max response [4] 0.273% | Potency [5] | Potency [6] | Potency [7] | Potency [10] | Potency [8]

COc1cc(C(C)=O)ccc1OCCCN1CCC(c2noc3cc(F)ccc23)CC1
inactive: Potency [1] | Potency [3] | Potency [5] | Potency [6] | Potency [8]
active: Potency [2] 7.56 µM | Potency [4] 10.7 µM

CC1C(C)(C)C2=C(C(=O)CCC2)C1(C)C (configuration not stated)
inactive: Potency [1] | Potency [2] | Potency [3] | max response [4] -12.9% | Potency [5] | Potency [9] | Potency [8]

CCOC(=O)C(C)O (configuration not stated)
inactive: Potency [1] | Potency [2] | Potency [3] | max response [4] 15.3% | Potency [5] | Potency [6] | Potency [7] | Potency [10] | Potency [8]

CC(C)(O)CCc1ccccc1
inactive: Potency [1] | Potency [2] | Potency [3] | max response [4] -8.47% | Potency [5] | Potency [6] | Potency [7] | Potency [10] | Potency [8]

CCOC(=O)N1CCC(Nc2ccc(Cl)cc2N)CC1
inactive: Potency [1] | Potency [2] | Potency [3] | max response [4] -19% | Potency [5] | Potency [6] | Potency [7] | Potency [10] | Potency [8]

COc1ccc(N)c([N+](=O)[O-])c1
inactive: Potency [1] | Potency [2] | Potency [3] | max response [4] -15.1% | Potency [5] | Potency [6] | Potency [7] | Potency [10] | Potency [8]
